Measured values reported in PubChem BioAssay AID1159580 (chemical genetic matrix, 2015).
About 2,000 (36%) of roughly 5,500 compounds were called active. About 18% were inconclusive and are not listed. No stated cut-off is given here; in the data, active means normalized growth mostly below about 0.91 (no sharp cut-off); inconclusive means no clear call, values can overlap the other calls; inactive means mostly above about 0.92. This is one part of the list.

Assay: chemical genetic growth profiling, strain panel (AID 1159580);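 further: tested at 20 µM; growth read once vehicle control cultures reached saturation at 30 °C; 1 = growth at the plate median or of vehicle wells; lower values mean less growth of the strain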
Conditions: growth OD

Measured: normalized growth

COC(=O)c1ccccc1-n1cccc1C(=O)OC
inactive: S. cerevisiae deletion strains, locus YAL013W, strain DEP1, hits give low values 0.981 | S. cerevisiae deletion strains, locus YBR229C, strain ROT2, hits give low values 0.975 | S. cerevisiae deletion strains, locus YDL101C, strain DUN1, hits give low values 0.971 | S. cerevisiae deletion strains, locus YDL134C, strain PPH21, hits give low values 0.997 | S. cerevisiae deletion strains, locus YDR150W, strain NUM1, hits give low values 1.01 | S. cerevisiae deletion strains, locus YEL061C, strain CIN8, hits give low values 0.994 | S. cerevisiae deletion strains, locus YGR078C, strain PAC10, hits give low values 0.982 | S. cerevisiae deletion strains, locus YGR229C, strain SMI1, hits give low values 1.02 | S. cerevisiae deletion strains, locus YHR030C, strain SLT2, hits give low values 1.04 | S. cerevisiae deletion strains, locus YHR087W, strain rtc3, hits give low values 0.96 | S. cerevisiae deletion strains, locus YJL187C, strain SWE1, hits give low values 0.996 | S. cerevisiae deletion strains, locus YJR043C, strain POL32, hits give low values 0.993 | S. cerevisiae deletion strains, locus YJR075W, strain HOC1, hits give low values 1.05 | S. cerevisiae deletion strains, locus YLR039C, strain RIC1, hits give low values 0.97 | S. cerevisiae deletion strains, locus YLR058C, strain SHM2 (second series), hits give low values 0.989 | S. cerevisiae deletion strains, locus YLR085C, strain ARP6, hits give low values 1.03 | S. cerevisiae deletion strains, locus YLR262C, strain YPT6, hits give low values 0.973 | S. cerevisiae deletion strains, locus YML094W, strain GIM5, hits give low values 0.957 | S. cerevisiae deletion strains, locus YMR219W, strain ESC1, hits give low values 0.99 | S. cerevisiae deletion strains, locus YMR263W, strain SAP30, hits give low values 1.02 | S. cerevisiae deletion strains, locus YNL153C, strain GIM3, hits give low values 1 | S. cerevisiae deletion strains, locus YNL298W, strain CLA4 (second series), hits give low values 0.988 | S. cerevisiae deletion strains, locus YNL322C, strain KRE1, hits give low values 0.992 | S. cerevisiae deletion strains, locus YNR030W, strain Alg12, hits give low values 0.973 | S. cerevisiae deletion strains, locus YOL006C, strain TOP1, hits give low values 0.969 | S. cerevisiae deletion strains, locus YPL055C, strain LGE1, hits give low values 0.972 | S. cerevisiae deletion strains, locus YPL241C, strain CIN2, hits give low values 0.969 | S. cerevisiae deletion strains, locus YPR135W, strain CTF4, hits give low values 0.943 | S. cerevisiae strains, strain wild type, hits give low values 0.993
